Screens from PubChem.
A selection: hits, their analogues and other compounds. The true share with any hit is near 2.4%.
D2 ag-1: human D2 receptor agonism in beta-arrestin assay; P14416; DiscoveRx PathHunter D2 beta-arrestin, luminescence, 90 min; 100% = 57 uM dopamine signal; activation, % (no concentration beside the values); 0.084% of 360,000 active; AID 624465; in the data active = activation above about 40%; inconclusive = between about 15% and that limit
Target sequence (P14416 whole entry, looked up): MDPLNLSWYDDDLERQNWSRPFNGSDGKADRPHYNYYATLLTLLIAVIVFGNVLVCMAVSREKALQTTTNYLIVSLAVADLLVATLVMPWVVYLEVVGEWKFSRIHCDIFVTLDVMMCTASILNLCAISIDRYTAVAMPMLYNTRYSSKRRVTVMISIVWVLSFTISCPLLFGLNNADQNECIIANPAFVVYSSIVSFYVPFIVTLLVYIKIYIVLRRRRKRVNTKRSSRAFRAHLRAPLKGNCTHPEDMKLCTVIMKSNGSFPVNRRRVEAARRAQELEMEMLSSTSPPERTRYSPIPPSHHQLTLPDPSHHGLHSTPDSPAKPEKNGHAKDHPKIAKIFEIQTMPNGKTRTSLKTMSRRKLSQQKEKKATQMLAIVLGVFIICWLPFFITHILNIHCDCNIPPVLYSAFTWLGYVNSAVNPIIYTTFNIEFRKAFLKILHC
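Agonist mode: compounds alone added to overnight-plated D2 PathHunter cells for 90 min at 37 C, with 57 uM final dopamine (EC100) defining full response. Beta-arrestin recruitment detected by chemiluminescent reagent, read after 1 h at ambient temperature.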
D2 antag: antagonists of human D2 dopamine receptor | 2% of 340,000 active | inhibition, % at 10 µM | P14416 | HEK293 TREx D2 cells, calcium flux, dopamine EC80 | AID 485344; in the data active = inhibition above about 30%; inactive = below that, where a call was filed
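Overnight-induced (tetracycline, 30 C) HEK293 T-REx cells carrying force-coupled D2 receive a no-wash calcium dye, then compound, then EC80 dopamine at 180 s; signals are read kinetically throughout.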
D2 ag-2: D2 dopamine receptor (human) agonism | P14416 | HEK293 T-REx D2 cells, calcium flux agonist mode | activation, % at 2 µM | 0.53% of 340,000 active;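 active = activation over 3 SD above normal in the single-dose calcium agonist read, cut at about 30% in these data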
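HEK293 Trex D2 cells, tetracycline-induced, o/n 30 C 5% CO2; no-wash Ca dye, RT 30–90 min; 10-cycle baseline, 23 nl cpd added, kinetic Ca read 180 s; agonist hits = positive Ca response.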
D2 PAM-1: positive allosteric modulators of human D2 dopamine receptor | DiscoveRx D2 beta-arrestin cells, luminescence, 90 min; 100% = 57 uM dopamine signal | potentiation, % (no concentration beside the values) | AID 624464 | P14416 | 0.23% of 360,000 active; in the data active = potentiation above about 50%; inconclusive = mostly about 30% to 49%
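PathHunter beta-arrestin assay in DiscoveRx D2 cells. Compounds were added with an EC20 of dopamine (50 nM final) for 90 min at 37 deg C. Luminescence was read 1 h after detection reagent, with 57 uM dopamine as the EC100 control.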
D2 PAM-2: positively modulates the human D2 dopamine receptor allosterically. HEK293 T-REx D2, calcium flux, EC20 dopamine potentiation. 0.34% of 340,000 active. AID 485347. potentiation, % at 10 µM;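 active = potentiation over 3 SD above the plate norm, cut at about 30% in these data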
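Tetracycline-induced HEK293 T-REx cells force-coupled to calcium signalling expressed D2; compounds were pin-added after a 10 s baseline, read kinetically 180 s, then an EC20 dopamine challenge followed with a further 180 s calcium read.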
Large screens that a line does not name were inactive.

COc1ccc(S(=O)(=O)N2CCC(N3CCCCC3)CC2)cc1	none
Cc1ccc(/C=N/NC(=O)c2nn(C)cc2Cl)cc1	none
Cc1cc(=O)oc2cc(NC(=O)c3ccc(OC(F)F)cc3)ccc12	none
O=[N+]([O-])c1ccccc1-c1ccc(CN2CCN(c3ccccc3)CC2)o1	D2 ag-1 inconclusive, D2 antag 52
CC(CCc1ccccc1)NC(=O)c1ccc(C(=O)NC(C)CCc2ccccc2)cc1 (stereo not drawn)	none
O=C(NNC(=S)NC(=O)c1cccnc1)c1ccc(Cl)cc1	none (no result: D2 antag, D2 ag-2, D2 PAM-2)
COCCCNCCCOc1ccc(C)cc1Br	D2 antag 38.4
CN1CCN(NC(=O)CSc2ccc(Cl)cc2Cl)CC1	D2 antag 46
O=C1Nc2ccccc2Nc2ccccc21	none
Cc1ccc(C(=O)O/N=C/c2c(N3CCOCC3)n(C)c3ccccc23)cc1	D2 ag-1 inconclusive, D2 PAM-1 85
CSc1ccc(CCNC(=O)C2CCCN(S(=O)(=O)N(C)c3ccc(F)cc3)C2)cc1 (stereo not drawn)	none (no result: D2 ag-1, D2 antag, D2 PAM-1)
CN(CCCC(=O)Nc1ccc(Br)cc1F)S(=O)(=O)c1ccccc1	none
Cc1ccc(NC(=O)C2CCN(c3ncnc4c3nc3n4CCCCC3)CC2)cc1Cl	none
O=C(c1ccc2ncsc2c1)N1CCCCC1	none
COc1ccc(-c2cc(C)no2)cc1S(=O)(=O)NCc1ccco1	none (no result: D2 ag-1, D2 antag, D2 PAM-1)
COc1cc(F)ccc1CN1CCC(C(=O)Nc2ccc(Oc3ccccc3)nc2)CC1	D2 antag 40
Cc1c(CCC(=O)NCc2ccc(F)cc2)c(=O)oc2cc(O)ccc12	none (no result: D2 ag-1, D2 antag, D2 ag-2, D2 PAM-1)
CCOc1ccc(-c2c(C(=O)N/N=C/c3cccs3)nnn2-c2nonc2N)cc1	D2 ag-1 inconclusive
c1ccc(Cn2nnc3c(N4CCc5ccccc54)ncnc32)cc1	D2 PAM-2 35.6
O=C(CCn1c(=O)sc2ccccc21)NCCC1=CCCCC1	D2 antag 37.5
CCN(C1CCCCC1)S(=O)(=O)c1ccc(S(=O)(=O)NCc2ccncc2)cc1	none (no result: D2 antag, D2 ag-2, D2 PAM-2)
O=S1(=O)C[C@H](N2CCC(Cc3ccccc3)CC2)[C@@H](COCc2ccccc2)N1	none (no result: D2 antag, D2 ag-2, D2 PAM-2)
O=C(NCc1ccc(F)cc1)c1cc2ccccc2o1	D2 PAM-2 52
CCN(CC)S(=O)(=O)c1cc(NC(=O)c2cc([N+](=O)[O-])ccc2N2CCOCC2)ccc1C	D2 antag 37.3
CCOC(=O)c1cc2occc2n1Cc1c(F)cccc1Cl	D2 antag 31
COc1c(Br)cc(Br)cc1/C=N/NC(=O)c1cccnc1	D2 antag 90
COc1ccccc1N1CCN(CC(O)c2ccc3cc[nH]c3c2)CC1 (stereo not drawn)	D2 antag 60, D2 ag-2 37
COc1ccc(N2CCN(CCCNC(=O)c3nnc(Cc4ccc(F)cc4)o3)CC2)cc1	none (no result: D2 ag-1, D2 antag, D2 PAM-1)
COc1cccc(C(C)(O)c2nc(-c3ccc(N(C)C)cc3)cs2)c1 (stereo not drawn)	none (no result: D2 antag, D2 ag-2, D2 PAM-2)
O=C(Nc1cccc2nsnc12)c1ccc(-c2cccc(Cl)c2)o1	D2 PAM-1 51
COc1ccc(NC(=O)CN2C(=O)CCn3nc(-c4cccn4C)cc32)cc1	none (no result: D2 ag-1, D2 antag, D2 PAM-1)
Cc1ccc(SCCOCCN2CCc3ccccc3C2)cc1	D2 antag 75
Cc1cc(NC(c2nnc(-c3ccccc3)o2)c2ccccc2F)ccc1Br (stereo not drawn)	none (no result: D2 ag-1, D2 antag, D2 PAM-1)
CCCCc1ccc(S(=O)(=O)NCCCN2CCCC2=O)cc1	none
CCOc1cc(C(=O)NCCN2CCOCC2)cc(OCC)c1OCC	D2 PAM-2 42
CCOC(=O)c1c(S(=O)(=O)N2CCC(C(=O)NCc3cccc(OC)c3)CC2)c(C)n(C)c1C	none (no result: D2 ag-1, D2 antag, D2 PAM-1, D2 PAM-2)
CCn1c(COc2ccccc2C)nnc1SCC(=O)NCc1ccccc1	none
Cc1ccc(NC(=O)Cn2c(=O)ccc3cc(S(=O)(=O)N4CCCC4)ccc32)cc1N(C)C	none (no result: D2 ag-1, D2 antag, D2 PAM-1)
CCOC(=O)C1=C(CN2CCN(c3ccc(Cl)cc3)CC2)NC(=O)NC1c1ccc(F)cc1 (stereo not drawn)	none (no result: D2 ag-1, D2 antag, D2 PAM-1)
COc1ccc(Cl)cc1Nc1nc(C)cc(=O)[nH]1	D2 antag 74.4
COc1ccc(OCCCC(=O)Nc2nncs2)cc1	D2 PAM-2 39
Oc1ccc2ccccc2c1C1Nc2cccc3cccc(c23)N1	D2 ag-1 inconclusive, D2 PAM-1 50.5
CCc1cccc(CC)c1NC(=O)c1ccccc1	none
O=C(CSc1ccc(-c2ccccc2)nn1)Nc1ccc2c(c1)OCCO2	D2 antag 32.1
COc1cc(C)ccc1OCCCn1c(-c2ccc(Cl)cc2)nc2ccccc2c1=O	none (no result: D2 ag-1, D2 antag, D2 PAM-1)
O=C(Nc1nnc(SCC(=O)N2CCCCC2)s1)C1CCCCC1	D2 PAM-2 37.2
c1ccc(Cc2c[nH]c3ccccc23)cc1	none
COc1ccc(OC)c(N)c1	D2 PAM-1 60.9
S=C1NC2(CCCCC2)Cc2ccccc21	D2 antag 32.0
O=C(CCN=C1NS(=O)(=O)c2ccccc21)OCc1nnc(-c2ccc([N+](=O)[O-])cc2)o1	D2 PAM-1 69 (no result: D2 antag, D2 ag-2, D2 PAM-2)
CC(C)C[C@@H](C(=O)NC1CCN(Cc2ccccc2)CC1)N1C(=O)N2CCc3c([nH]c4ccccc34)[C@@]2(C)C1=O	D2 antag 31
COc1ccc(C(C)=O)cc1COC(=O)C1CC(=O)N(Cc2ccccc2)C1 (stereo not drawn)	D2 PAM-1 53.8
Oc1sc(C=Nc2ccccc2)c2ccccc12	D2 ag-2 36
COc1ccccc1CNC(=O)C1CCN(S(=O)(=O)Cc2ccccc2)CC1	none (no result: D2 ag-1, D2 antag, D2 PAM-1)
C=CCn1c(SCC(=O)Nc2ccc(OC)cc2)nc2c([nH]c3ccccc32)c1=O	D2 antag 33.1
Cc1nnc(NCc2ccc(F)cc2)c2c1nnn2Cc1ccccc1Cl	none (no result: D2 ag-1, D2 antag, D2 PAM-1)
COc1ccc(-c2cc(C(=O)Nc3cc(C)on3)no2)cc1	none
C=CCn1c(COc2ccc(F)cc2)nnc1SC(C)C(=O)NCC1CCCO1 (stereo not drawn)	D2 antag 61.3
Cc1cc(C)cc(NC(=O)C(NS(=O)(=O)c2cccc3nsnc23)c2ccccc2)c1 (stereo not drawn)	none (no result: D2 ag-1, D2 antag, D2 PAM-1)
C=CCN(CC=C)S(=O)(=O)c1ccc(F)cc1	D2 antag 30.9
Cc1cccc(NC(=O)CN(C)CC(=O)NC(c2ccccc2)c2ccccc2)c1C	D2 antag 33
CC(C)(C)c1ccc(C(=O)N2CC(=O)Nc3ccc(F)cc3C2c2ccc(F)cc2)cc1 (stereo not drawn)	none (no result: D2 ag-1, D2 antag, D2 PAM-1)
CCOC(=O)c1cccc(N2CC3CNC(=O)C2(C(=O)OC)N3C)c1 (stereo not drawn)	none (no result: D2 antag, D2 ag-2, D2 PAM-2)
Cc1cc(C)cc(NC(=O)CCC(=O)Nc2nnc(C(F)(F)F)s2)c1	none
COc1cccc(-c2cc(NC(C)=O)c3ncc(-c4ccc(OC)c(OC)c4)n3c2)c1	none (no result: D2 antag, D2 ag-2, D2 PAM-2)
